Screening data as filed in PubChem BioAssay.
Rows were chosen to be rich in hits. Some 9.6% of all compounds tested hit in one or more screens of this group.
USP17 block – inhibitors of human USP17 deubiquitinase; AID 1645855, 2021; purified USP17, Ub-rhodamine cleavage fluorescence, 3 h; actives 6.5% (n = 47,000); inhibition, % at 50 µM; Ubiquitin carboxyl-terminal hydrolase 17-like protein 5 (Homo sapiens), A8MUK1
Target sequence (A8MUK1 whole entry, looked up): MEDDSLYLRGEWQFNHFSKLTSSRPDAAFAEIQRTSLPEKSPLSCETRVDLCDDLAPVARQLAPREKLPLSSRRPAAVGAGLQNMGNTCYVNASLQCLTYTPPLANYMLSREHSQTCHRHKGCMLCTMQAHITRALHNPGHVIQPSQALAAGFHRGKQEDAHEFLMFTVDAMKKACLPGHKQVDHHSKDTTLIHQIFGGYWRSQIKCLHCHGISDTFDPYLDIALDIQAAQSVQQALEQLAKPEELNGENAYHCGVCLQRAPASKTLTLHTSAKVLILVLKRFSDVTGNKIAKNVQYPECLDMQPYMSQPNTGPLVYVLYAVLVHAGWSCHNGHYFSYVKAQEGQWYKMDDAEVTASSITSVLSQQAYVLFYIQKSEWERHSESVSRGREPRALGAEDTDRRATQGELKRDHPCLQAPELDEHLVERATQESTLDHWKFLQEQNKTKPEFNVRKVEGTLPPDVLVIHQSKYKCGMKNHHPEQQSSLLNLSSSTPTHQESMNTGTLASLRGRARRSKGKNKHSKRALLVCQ
USP30 block – inhibitors of human USP30 deubiquitinase | Ubiquitin carboxyl-terminal hydrolase 30 (Homo sapiens), Q70CQ3 | purified USP30, Ub-rhodamine cleavage fluorescence | inhibition, % at 25 µM | actives 5.3% (n = 47,000) | AID 1645860, 2021
The depositor's hits bear a star; i = inactive; · = no result given. No stated cut-off is given here; in the data, active means inhibition above about 30%; inactive means the rest.

SMILES | USP17 block | USP30 block
COc1ccc2c(c1)CCc1c-2n[nH]c1C(=O)N1CCN(c2ccccn2)CC1 | -14 | 0
CC[C@@H]1CCC[C@H](C)CC[C@@H](O[C@@H]2O[C@@H](C)[C@@H](O)[C@@H](N)[C@H]2O)[C@H](CC)CCCNC1=O | 83* | 95*
COc1ccccc1NC(=O)N(C1=NCCC1)c1ccc(C)cc1 | -4 | 12
O=C(Cn1c(=O)n(Cc2ccc3c(c2)OCO3)c(=O)c2ncccc21)NCc1ccccc1 | 76* | 85*
Cc1nc(SCc2cccc(C(=O)O)c2)nc(N2CCOCC2)c1C | 12 | 7
O=C(CSc1nnc2n(-c3ccccc3)c(=O)c3ccccc3n12)c1ccc(F)cc1 | 3 | 3
Nc1cc(C2CCN(C(=O)Cc3cccc(C(F)(F)F)c3)CC2)no1 | 1 | -18
COc1ccc(Cl)cc1NC(=O)CSc1nnc(-c2ccoc2C)o1 | 0 | 2
O=C(Nc1nnc(C2CCCCC2)s1)c1cc(F)ccc1-n1cnnn1 | 10 | 9
Cc1ccc(-n2cc(-c3ccccc3)c3c(NCc4ccco4)ncnc32)cc1 | 0 | -69
O=C(Cn1cnc2sccc2c1=O)N1CCc2ccccc21 | 27 | -26
O=C(Nc1oc2ccccc2c(=O)c1-c1ccc(F)cc1)c1ccccc1 | 8 | 18
Cc1cccn2c(=O)c3cc(C#N)c(=O)n(-c4ccccc4[N+](=O)[O-])c3nc12 | 39* | -71
CC1=C(c2ccc(F)cc2)S(=O)(=O)NC1=NCC(=O)Nc1cccc(F)c1 | 41* | 58*
CC(=O)Nc1ccc(S(=O)(=O)Nc2nc3ccccc3nc2NCc2ccc(Cl)cc2)cc1 | -41 | -122
O=C(NCC1CC1)c1cc2c(nc1NCC1CC1)CCNCC2 | -28 | -2
Cc1ccc(-c2c[nH]cc2C(=O)c2ccc(Br)cc2)cc1 | 1 | 5
CC(=O)c1ccc(N2CCN(C(=O)Cn3c(=O)[nH]c4ccccc4c3=O)CC2)cc1 | 42* | ·
CN(C)CCNC(=O)c1nc(N2CCSCC2)c2cnn(C)c2n1 | 0 | -10
Cc1noc(-c2ccccc2NC(=O)c2ccc(Cl)c(Cl)c2)n1 | 6 | 19
COc1ccc(CN2CCc3c(C(=O)N4CCOCC4)n[nH]c3C2)cc1 | 4 | 13
O=C(OC1CSc2nc3ccccc3n2C1)c1ccc([N+](=O)[O-])o1 (stereo not drawn) | 96* | -62
Cc1ccc(O)c(Nc2nnc(-n3nc(C)cc3C)c3ccccc23)c1 | -10 | -5
CC(=O)N1CC2(CCN(C(=O)c3ccccn3)CC2)Nc2ccccc21 | 0 | -7
COc1ccccc1CN(C(=O)c1ccco1)C(C(=O)NC1CCCCC1)c1ccc(OC)c(OC)c1 (stereo not drawn) | · | -50
SMILES | USP17 block | USP30 block
O=C(CSc1nncc2ccccc12)Nc1ccc2c(c1)OCO2 | -9 | 57*
CCCc1ccc(C(C)NC(=O)c2ccc(C)s2)cc1 (stereo not drawn) | 4 | 9
O=C1N[C@@H]2CN(C(=O)Nc3ccccn3)CC[C@H]2CO1 | 7 | 11
Cc1ccc2c(c1)c(=O)cc(C(F)(F)F)n2C[C@H]1CCCN1C(=O)C1CC1 | -2 | 41*
COc1ccccc1N1CCN(C(=O)CSc2cc(=O)n(C)c3ccccc23)CC1 | 16 | 32*
COc1ccccc1CCC(=O)NC1CCCc2ccccc21 (stereo not drawn) | -2 | -13
Cc1ccccc1CNC(=O)c1nc(N2CCCCC2)c2cn(C)nc2n1 | · | 21
Cc1ccc(-n2c(SCc3ccc(C#N)cc3)nnc2-c2ccccn2)cc1 | 21 | 38*
NS(=O)(=O)c1ccc(CCNc2ncnc3c2c(-c2ccccc2)cn3-c2ccc(Br)cc2)cc1 | 4 | 27
O=C(Nc1ccncc1)c1cc(Br)ccc1F | 25 | 35*
O=C(CCSc1ccccc1)Nc1ccc(Oc2ccccc2)cc1 | 42* | 5
CC(C)CCNC(=O)c1ccc2c(=O)n(C3CCCC3)c(=O)[nH]c2c1 | 3 | 18
O=C(NCCN1CCOCC1)c1ccc(-n2cccn2)c(C#Cc2cccnc2)c1 | -7 | 5
O=C(c1ccc(N2CCNC(c3ccccc3)C2)nc1)N1CCC(O)(Cc2ccccc2)CC1 (stereo not drawn) | -14 | -8
Cc1ccc(F)cc1CN1CCC(c2nc(-c3ccsc3)no2)CC1 | -6 | -16
Cc1ccc(CNC(=O)[C@@H](NC(=O)C2CCN(C(=O)[C@@H](N)Cc3ccccc3)CC2)C(C)C)cc1 | -6 | 30*
CCn1c(=O)c(N2CCN(S(=O)(=O)c3ccc4c(c3)CCC4)CC2)nc2ccncc21 | -8 | -4
CCCc1noc(-c2ccc(-n3ncc(C(=O)N4CCCCC4)c3C)nc2)n1 | 20 | 38*
CC(C)=CCC[C@](C)(O)[C@H]1CC[C@]2(C)[C@@H]1CC[C@@H]1[C@@]3(C)CC[C@H](O)C(C)(C)[C@@H]3CC[C@]12C | 22 | 5
COCCCn1c(C(=O)Nc2ccccc2OC)cc2c(=O)n3ccccc3nc21 | 77* | 35*
COc1cccc2c(=O)n(CC(=O)NCc3ccc4c(c3)OCO4)ccc12 | -1 | 0
O=C1C[C@@H]2O[C@H](CNC(=O)[C@@H]3CN(CCN3C(=O)C3CCOCC3)C(=O)[C@@H]3C[C@@H](CN3C3CCCC3)N1)[C@@H](O)[C@H]2O | -148 | i
O=C(COc1nsnc1N1CCOCC1)Nc1ccc(F)c(F)c1 | 3 | 57*
Cc1cc(-c2cnc(CC3CCN(C(=O)C(C)(C)C)C3)cn2)n[nH]1 (stereo not drawn) | -12 | -3
O=C(COc1ccc(F)cc1Cl)NCCCn1ccc2ccccc21 | 11 | 19
SMILES | USP17 block | USP30 block
C=C[C@]1(C)C=C2C(=O)[C@]3(O)OC(=O)[C@@]4(CCCC(C)(C)[C@H]34)[C@@]2(O)CC1 | 69* | 25
O=C(c1cc(-c2cnc(-c3cccnc3)nc2)cn1CC1CC1)N1CCCC1 | 1 | 5
COc1cnc(CSc2ncccn2)cc1OCC(=O)Nc1ccc(C)cc1C | 8 | 9
CCC(=O)Nc1nc(-c2ccc(C)cc2)ns1 | 46* | -80
COc1ccc(S(=O)(=O)N(CC(=O)NCc2ccco2)c2ccc(Cl)cc2)cc1 | 25 | -14
O=C(c1ccc(F)cc1)N1CC[C@@H]2CN(C(=O)c3ccccc3)[C@@H]2C1 | 11 | 15
CCc1cccc(Nc2nc3ccncc3n(Cc3ccccc3)c2=O)c1 | · | 0
CCOC(=O)N1CCc2c(sc3c2c(=O)n(-c2ccc(CC)cc2)c(=O)n3CC(=O)N2CCCCC2C)C1 (stereo not drawn) | 16 | 26
CN(C)S(=O)(=O)c1cc(C(=O)Nc2ccc(-c3nc4ccccc4s3)cn2)ccc1Cl | 10 | -19
Cn1c(C(=O)N(Cc2ccc3c(c2)OCO3)C2CCCCC2)cc(=O)n(C)c1=O | -9 | -7
CNc1nc2c(c(=O)n1-c1ccccc1)CCN(C(=O)c1ccc3ccccc3c1)C2 | 12 | 43*
O=C(CCC(=O)c1ccccc1)NCc1ccccc1C(F)(F)F | -12 | -47
O=C(NCc1nnc(SCC(=O)N2CCN(c3ccccc3)CC2)o1)c1cccs1 | -2 | -17
O=C(CCCn1c(=O)[nH]c2ccccc2c1=O)N1CCN(c2ccc(Cl)cc2)CC1 | -11 | 41*
Cc1cc(=O)n(CC(=O)N2CCCc3ccccc32)c(N2CCOCC2)n1 | 0 | -14
